Some test systems named below: NCI-H23 lung; NCI-H226 lung; HOP-62 NSCLC; NCI-H460 lung; HOP-92 NSCLC; NCI-H522 lung; A549/ATCC NSCLC; 786-0 renal; DU-145 prostate; K-562 leukemia; MALME-3M melanoma; MDA-MB-231 breast; RXF 393 renal; SF-268 CNS; SF-295 CNS; SF-539 CNS; UACC-257 melanoma; M14 melanoma.
Holding throughout (experiment): NCI-60 one-dose screen, 48 h (100 = growth as untreated, 0 = no growth, -100 = all killed)
Holding throughout (conditions): 10 µM unless noted

The panel holds about 83,000 compounds, 20% with a hit somewhere; the sample as a whole holds those more often.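 For each line, cells grew in 96-well plates with the test compound present at a single concentration for 48 hours.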 Values without a mark were called inactive. Calls of active or inactive are those of the source. The calls were made as follows: active = growth percent below 10; inactive = the rest.

Take `C=CCOc1cccc(/C=C2\SC(=Nc3ccc(O)cc3)NC2=O)c1`: the growth in the assay with NCI-H23 lung is 40.2%; in the assay on NCI-H226 lung, -9.25% (active); in the assay on HOP-62 NSCLC, 25.6%; in the assay with NCI-H460 lung it was 2.23% (active); with HOP-92 NSCLC, 30.8%; in the assay with NCI-H522 lung, -10.9% (active). In addition, the growth with A549/ATCC NSCLC is 18.6%; in the assay with 786-0 renal, 11.2%; in the assay with DU-145 prostate, 5.29% (active); in the assay with K-562 leukemia, 5.21% (active); with MALME-3M melanoma, 58.3%; in the assay with MDA-MB-231 breast, -12.1% (active). Moreover, the growth in the assay with RXF 393 renal is -12.8% (active); with SF-268 CNS, 19.3%; with SF-295 CNS, 7.15% (active); with SF-539 CNS it was -38.1% (active); in the assay on UACC-257 melanoma, 68.4%; in the assay with M14 melanoma, 9.92% (active).
On to `N=C(N)c1ccc(-c2ccc(-c3ccc(Cl)cc3Cl)o2)cc1`, for which the growth is 3.61% (active) with NCI-H23 lung; 93.7% in the assay with NCI-H226 lung; -12.1% (active) with HOP-62 NSCLC; -65.7% (active) in the assay with NCI-H460 lung; 45.3% in the assay with HOP-92 NSCLC; 1.99% (active) with NCI-H522 lung. For the same compound, the growth in the assay with A549/ATCC NSCLC was -46.5% (active); in the assay on 786-0 renal, -86% (active); in the assay with DU-145 prostate it was -17.9% (active); in the assay with K-562 leukemia, -12.9% (active); in the assay with MALME-3M melanoma, 17.4%; with MDA-MB-231 breast it was -69.7% (active). For the same compound, the growth is 32.1% with RXF 393 renal; 47.3% in the assay with SF-268 CNS; -77.1% (active) with SF-295 CNS; -61.7% (active) in the assay on SF-539 CNS; 90.9% in the assay on UACC-257 melanoma; 8.85% (active) in the assay with M14 melanoma.
With `CC(C)N(CCOC(=O)Nc1ccccc1Cl)C(C)C`, the growth in the assay with NCI-H23 lung is 105%; in the assay on NCI-H226 lung, 86.3%; in the assay with HOP-62 NSCLC it was 93.3%; in the assay with NCI-H460 lung, 103%; with HOP-92 NSCLC, 84.4%; in the assay on NCI-H522 lung, 78.6%. Besides, the growth was 98.4% in the assay with A549/ATCC NSCLC; 98.8% with 786-0 renal; 105% with DU-145 prostate; 104% in the assay on K-562 leukemia; 104% in the assay with MALME-3M melanoma; 106% in the assay with MDA-MB-231 breast. The growth with RXF 393 renal was 108%; in the assay with SF-268 CNS it was 101%; with SF-295 CNS, 104%; in the assay with SF-539 CNS, 104%; with UACC-257 melanoma, 99.1%; with M14 melanoma it was 99.5%.
Turning to `Cc1c(C)c2c(c(C)c1NC(=O)/C=C\C(=O)O)CCC(C)(CCCC(C)CCCC(C)CCCC(C)C)O2` (stereo not given), the growth in the assay on NCI-H23 lung was 60.8%; with NCI-H226 lung, -85.9% (active); in the assay with HOP-62 NSCLC, -13.4% (active); with NCI-H460 lung it was 72.1%; in the assay on HOP-92 NSCLC, 45.5%; with NCI-H522 lung, 66.7%. Further, the growth in the assay with A549/ATCC NSCLC was 61.1%; in the assay with 786-0 renal, 33.5%; in the assay on DU-145 prostate, 80.2%; in the assay on K-562 leukemia, 71.9%; with MDA-MB-231 breast, 70.9%; in the assay on RXF 393 renal, -93% (active). Also, the growth was 53.9% in the assay with SF-268 CNS; 66.3% in the assay with SF-295 CNS; 8.15% (active) with SF-539 CNS; 20.5% in the assay with UACC-257 melanoma; 20.7% in the assay on M14 melanoma.
As for `CCCn1nc(-c2ccccc2)c2c(-c3ccccc3)onc2c1=O`, the growth with NCI-H23 lung is 85.6%; with NCI-H226 lung, 87.5%; with HOP-62 NSCLC, 74.2%; in the assay with NCI-H460 lung, 98.1%; with HOP-92 NSCLC, 75.6%; in the assay on NCI-H522 lung it was 62.6%. Also, the growth was 89% in the assay with A549/ATCC NSCLC; 94.1% in the assay with 786-0 renal; 104% in the assay with DU-145 prostate; 29.1% in the assay on K-562 leukemia; 96.5% with MALME-3M melanoma; 81.6% in the assay on MDA-MB-231 breast. Moreover, the growth with RXF 393 renal was 90.2%; in the assay on SF-268 CNS, 89.2%; in the assay on SF-295 CNS it was 74.3%; with SF-539 CNS it was 85%; in the assay on UACC-257 melanoma, 112%; in the assay with M14 melanoma, 57.2%.
With `[2H]c1nc(Nc2ncc(F)c(-c3cc(F)c4nc(C)n(C(C)C)c4c3)n2)c([2H])c([2H])c1CN1CCN(C([2H])([2H])C([2H])([2H])[2H])CC1`, the growth in the assay with NCI-H23 lung was 50.6%; in the assay on NCI-H226 lung, 49.1%; in the assay with HOP-62 NSCLC, 47%; in the assay on NCI-H460 lung, 53.1%; in the assay with HOP-92 NSCLC, 66.9%; in the assay with NCI-H522 lung, 58.1%. Besides, the growth with A549/ATCC NSCLC is 38.8%; in the assay with 786-0 renal, 39%; in the assay with DU-145 prostate, 66.2%; in the assay on K-562 leukemia, 49.6%; in the assay on MALME-3M melanoma it was 79.5%; in the assay on MDA-MB-231 breast, 65.2%. In addition, the growth in the assay on RXF 393 renal is 1.53% (active); with SF-268 CNS, 64.5%; in the assay with SF-295 CNS, 57.8%; in the assay on SF-539 CNS it was 72.1%; in the assay on UACC-257 melanoma, 52.3%; with M14 melanoma it was 47.5%.
As for `Nc1ccc(CCCCc2ccccc2)c(Cl)c1`, the growth was 101% in the assay on NCI-H23 lung; 96.8% in the assay with NCI-H226 lung; 105% with HOP-62 NSCLC; 102% in the assay with NCI-H460 lung; 53.1% in the assay on HOP-92 NSCLC; 71.1% with NCI-H522 lung. Also, the growth in the assay with A549/ATCC NSCLC was 81.2%; in the assay on 786-0 renal, 88.9%; in the assay on DU-145 prostate it was 103%; in the assay on K-562 leukemia it was 90.1%; with MALME-3M melanoma it was 106%; with MDA-MB-231 breast, 91.2%. The growth with RXF 393 renal was 90.3%; with SF-268 CNS it was 83%; with SF-295 CNS it was 104%; in the assay with SF-539 CNS, 91.2%; in the assay on UACC-257 melanoma it was 89%; with M14 melanoma, 103%.

Source of the values: PubChem BioAssay (NCI).
